Experimental findings from PubChem BioAssay (NCI) are described below.

About 83,000 compounds went through this panel and 20% of them were active in at least one assay; those are over-represented in the sample as a whole.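 Percent growth is the endpoint: 0 to 100 indicates growth inhibition (40 means 60% inhibition), 0 means no net growth, and negative values indicate cell death.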 Activity calls are given as the source filed them. Rule for the calls: active = growth percent below 10; inactive = the rest.

The test system of one experiment is MALME-3M melanoma. Nature of the experiment: NCI-60 one-dose screen, 48 h (100 = growth as untreated, 0 = no growth, -100 = all killed). Conditions: 10 µM unless noted.
For `CN(C)c1nc(NCCNS(=O)(=O)c2ccc(C3=Nc4c(N)nc(N)nc4NC(c4ccc(C(F)(F)F)cc4)C3)cc2)nc(Nc2ccc(F)cc2)n1` (centres undefined), the growth is -36.8% (active). The same measure, in the same setting: as for `O=C(NN1C(=O)/C(=C/C=C/c2ccc([N+](=O)[O-])o2)SC1=S)c1ccc(Cl)cc1`, the figure is -96% (active); as for `COCOc1ccc2c(=O)c(C)c(C(=O)N[C@@H](Cc3ccccc3)C(O)C(=O)NCCc3ccc(OC)cc3)oc2c1` (some centres undefined), 111% (inactive). As for `C#CCOc1cc(N(CC)CC)ccc1C(C(=O)NC(C)(C)C)N(C(=O)C1CCc2cc(F)ccc2O1)c1ccc(Br)cc1` (centres undefined), the growth is 92.6% (inactive). As to `Cc1cc2nc3c4ccccc4n(CC4=NCCN4)c3nc2cc1C`, the growth is -92.7% (active). For the compound `Cn1cc(-c2nc(N)nnc2-c2c[nH]c3ccc(F)cc23)c2cccnc21`, the growth was 64.5% (inactive).

Turning to `COc1ccc(N2N=C(c3ccc4c(c3)OCO4)CC2c2cccc(NC(=O)CCNS(=O)(=O)c3ccc(Cl)cc3)c2)cc1` (centres undefined), the growth was 18.7% (inactive). Take `Cc1nc(Nc2ccccn2)sc1C(=O)CC(SCC(=O)Nc1ccc(Cl)cc1)c1ccccc1F` (centres undefined): the growth is 27.5% (inactive).

Take `Cc1cccc(-c2nc(Nc3ccc(C)c(S(N)(=O)=O)c3)c3ccccc3n2)c1`: the growth was 46.6% (inactive). Still for that read-out and setting: the value for `CN(C)CCn1c2ccccc2c2nc3cc(C(F)(F)F)ccc3nc21` was 25.9% (inactive); that for `S=C(Nc1ccccc1)Nc1ccc(OCc2nc3ccccc3[nH]2)cc1` was 51.6% (inactive).

Another experiment concerns MDA-MB-231 breast. Described as above. To be noted: 10 µM unless noted.
On to `O=C1NC(=O)c2c1c1c3cc(Br)ccc3[nH]c1c1oc3ccc(F)cc3c21`, for which the growth was -25.3% (active). On the same count and under the same terms, the value for `C#CCOc1ccc(/C=N/Nc2nc(-c3ccc(F)cc3)cs2)cc1OC` was 73.5% (inactive). Still for that read-out and setting: as for `O=C1NC(=O)/C(=C/c2ccccc2OCc2cc3ccccc3nc2Cl)S1`, the figure is 64.2% (inactive); as for `Cc1ccc(NCC(=O)Cn2cc(COc3ccc(C=Nc4cnc5ccccc5c4)cc3)nn2)cc1`, 107% (inactive); as for `C/C(=N\N=C1/C(=O)Nc2ccccc21)c1ccc2c(c1)Nc1ccccc1S2`, 39% (inactive). Regarding `C/C(=N\N=C1/C(=O)Nc2ccc(Cl)cc21)c1ccc2c(c1)Nc1ccccc1S2`, the growth was -2.47% (active).

With `CCN(CC)c1ccnc(CNCCSC(c2ccccc2)(c2ccccc2)c2ccc(C)cc2)c1`, the growth was -97.7% (active). For the compound `Cc1cc2c(cc1Cl)C(=O)/C(=C/c1ccccc1)O2`, the growth was -36.5% (active). Still for that read-out and setting: as for `COc1ccc(C(=O)/C=C/c2ccc(OCc3ccc(F)cc3)c(OC)c2)cc1OC`, the figure is 11.1% (inactive); as for `COc1cc(OC)c2c3nc4cc(C)c(C)cc4nc3n(CCN(C)C)c2c1`, 38% (inactive); as for `N=C1N=C(SCc2nc3ccccc3[nH]2)NC(=O)/C1=C/c1ccc(Cl)cc1`, 92.8% (inactive). Regarding `COc1ccc(C2CC(c3ccc(S(=O)(=O)NCCNc4nc(Nc5ccc(F)cc5)nc(N(C)C)n4)cc3)=Nc3c(N)nc(N)nc3N2)cc1` (centres undefined), the growth is 64.2% (inactive).

Turning to `O=C(Cn1nc(-c2ccccc2)ccc1=O)N/N=C/c1ccc(N2CCOCC2)cc1`, the growth was 104% (inactive).

As to `CC1(C)CC[C@]2(C(=O)O)CC[C@]3(C)C(=CCC4[C@@]5(C)C[C@@H](O)[C@@H]6OC(c7cccc(Br)c7)OC[C@@]6(C)C5CC[C@]43C)C2C1` (some centres undefined), the growth was 71.2% (inactive). For `COc1ccc(C(=O)/C=C/c2ccc(OCc3ccccc3)c(OC)c2)cc1OC`, the growth was 13% (inactive). Still for that read-out and setting: as for `O=C(N=Nc1c(O)[nH]c2ccc([N+](=O)[O-])cc12)c1ccc2nc(-c3ccccc3)[nH]c2c1`, the figure is 59.5% (inactive). On the same count and under the same terms, the value for `C/C(=N\N=C\c1cc([N+](=O)[O-])ccc1Cl)c1ccc2c(c1)Nc1ccccc1S2` was 49.9% (inactive); that for `C=C1CCC2C3(C)COC(c4ccc(F)cc4)OC3CCC2(C)C1C/C=C1/C(=O)OCC1O` (centres undefined) was -45.2% (active); that for `CCCSc1nc(NCCc2c[nH]c3ccccc23)c(C#N)c(-c2ccc(OC)cc2)n1` was 41.2% (inactive). With `N/C(=N\c1nc2ccccc2s1)NC(=O)Nc1ccccc1Br`, the growth was -50.3% (active). As for `O=C(Cn1c2c(sc1=O)[C@H]1[C@@H](O)[C@@H](O)[C@H](O)[C@@H]1CS2)N1CCOCC1`, the growth is 106% (inactive). In the case of `COC(=O)/C=C/c1cccc2c1C(=O)NC(C)(c1cc3ccccc3oc1=O)N2` (centres undefined), the growth is 76.3% (inactive). `Brc1ccc(-c2n(Cc3ccc4ccccc4c3)c(-c3ccccc3)c(-c3ccccc3)[n+]2Cc2ccc3ccccc3c2)cc1`: the growth is -89.5% (active). The same measure, in the same setting: as for `COc1ccc(NC(=O)Cn2c3c(sc2=O)[C@H]2[C@@H](O)[C@@H](O)[C@H](O)[C@@H]2CS3)cc1`, the figure is 107% (inactive); as for `Cc1cc2nc3c4ccccc4n(CCCN(C)C)c3nc2cc1C`, -23.4% (active); as for `O=S(=O)(Nc1cccc(-n2cnc3cc(-c4ccc(O)cc4)ccc32)c1)C1CC1`, 42.4% (inactive). In the case of `CN(C)c1ccnc(CNCCSC2(c3ccc(C(F)(F)F)cc3)c3ccccc3C=Cc3ccccc32)c1`, the growth is -48% (active). The same measure, in the same setting: as for `CN(C)c1nc(NCCNS(=O)(=O)c2ccc(C3=Nc4c(N)nc(N)nc4NC(c4ccc(C(F)(F)F)cc4)C3)cc2)nc(Nc2ccc(F)cc2)n1` (centres undefined), the figure is -37.4% (active); as for `O=C(NN1C(=O)/C(=C/C=C/c2ccc([N+](=O)[O-])o2)SC1=S)c1ccc(Cl)cc1`, -97.5% (active). In the case of `COCOc1ccc2c(=O)c(C)c(C(=O)N[C@@H](Cc3ccccc3)C(O)C(=O)NCCc3ccc(OC)cc3)oc2c1` (some centres undefined), the growth was 99% (inactive). Same read-out and setting: as for `C#CCOc1cc(N(CC)CC)ccc1C(C(=O)NC(C)(C)C)N(C(=O)C1CCc2cc(F)ccc2O1)c1ccc(Br)cc1` (centres undefined), the figure is 61.6% (inactive); as for `Cc1cc2nc3c4ccccc4n(CC4=NCCN4)c3nc2cc1C`, -43.2% (active); as for `Cn1cc(-c2nc(N)nnc2-c2c[nH]c3ccc(F)cc23)c2cccnc21`, 22% (inactive).

Regarding `COc1ccc(N2N=C(c3ccc4c(c3)OCO4)CC2c2cccc(NC(=O)CCNS(=O)(=O)c3ccc(Cl)cc3)c2)cc1` (centres undefined), the growth was -5.89% (active).

Turning to `Cc1nc(Nc2ccccn2)sc1C(=O)CC(SCC(=O)Nc1ccc(Cl)cc1)c1ccccc1F` (centres undefined), the growth was -40.1% (active). With `Cc1cccc(-c2nc(Nc3ccc(C)c(S(N)(=O)=O)c3)c3ccccc3n2)c1`, the growth was 10.9% (inactive).

As for `CN(C)CCn1c2ccccc2c2nc3cc(C(F)(F)F)ccc3nc21`, the growth was 37.2% (inactive). Same read-out and setting: as for `S=C(Nc1ccccc1)Nc1ccc(OCc2nc3ccccc3[nH]2)cc1`, the figure is 37% (inactive).
